Results filed as inconclusive are left out. The source made the active and inactive calls. Unless noted, calls come from the whole dose curve; as a rule, active = well fitted curve in the direction sought with a large enough effect; inconclusive = small, poorly fitted or top-dose-only effect, or another doubt; inactive = no such curve, though single readings can be large; an effect the other way counts as inactive or inconclusive.
How the values were obtained:
[1] = qHTS profiling of the MIPE4 collection as inhibitors of Plasmodium falciparum (3D7) proliferation (AID 743344; call rule not given here;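 note: scaled between DMSO vehicle wells and 0.29 µM artemisinin as full inhibition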); details: P. falciparum 3D7 in erythrocytes, SYBR Green DNA fluorescence, 72 h; at 28.5 µM unless noted
Procedure, shortened: (§1)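 Parasite DNA was quantified by SYBR Green I fluorescence (ex 485, em 535 nm) after overnight lysis in saponin/Triton buffer at room temperature. Cultures at 0.3% parasitemia and 2.5% hematocrit were first exposed to compound for 72 h at 37 C; signals were normalised to artemisinin (0.29 uM) and vehicle wells.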

[2] = qHTS profiling of the MIPE4 collection as inhibitors of Plasmodium falciparum (DD2) proliferation (AID 743345; call rule not given here); details: P. falciparum Dd2 in erythrocytes, SYBR Green DNA, 72 h; at 28.5 µM unless noted
Procedure, shortened: as §1

[3] = qHTS profiling of the MIPE4 collection as inhibitors of Plasmodium falciparum (HB3) proliferation (AID 743347; call rule not given here;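 note: plate controls were DMSO vehicle wells for no effect and artemisinin wells for full effect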); details: P. falciparum HB3 in erythrocytes, SYBR Green DNA, 72 h; at 28.5 µM unless noted
Procedure, shortened: as §1

[4] = High-throughput drug toxicity screening in the BPDCN cell line Gen2.2 (AID 1224824; call rule not given here;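 note: cells exposed to compounds for 48 h before reading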); details: Gen2.2 BPDCN cells; at 45.8 µM (top of the series) unless noted
Procedure, shortened: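 Gen2.2 cells, 500 per well in phenol red-free RPMI with 10% FBS, exposed to compounds 48 h at 37 C, 5% CO2; viability by CellTiter-Glo luminescence. Percent activity scaled to DMSO (100%) and 9.2 uM bortezomib final (0%).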

[5] = High-throughput drug toxicity screening in the BPDCN cell line Cal-1 (AID 1224825; call rule not given here); details: Cal-1 BPDCN cell viability, qHTS; at 45.8 µM (top of the series) unless noted
Procedure, shortened: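 CellTiter-Glo luminescence after 48 h compound exposure; percent activity scaled with DMSO as 100% and bortezomib (9.2 uM final) as 0%. Cal-1 cells seeded at 500/well in RPMI, 10% FBS, no phenol red.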

[6] = qHTS assay for measurement of the activity of small molecule inhibitors on Zika virus induced Caspase-3 activity in human iPSC derived neural progenitor cells (hNPCs) (AID 1224857); note: nearly all actives have a fitted effect of over 65% in size; note: potency is the fitted concentration of half-maximal effect
Procedure, shortened: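 Percent inhibition of virus-induced caspase-3/7 luminescence (Caspase-Glo), scaled between uninfected cells and Zika-infected cells. hNPCs received compound 1 hr before ZIKV at 2 FFU/cell, with 6 hours infection at 37 C.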

[7] = qHTS assay for measurement of the activity of small molecule inhibitors on Zika virus induced Caspase-3 activity in human astrocytoma cells (AID 1224859); note: potency is the fitted concentration of half-maximal effect
Procedure, shortened: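 Luminescent caspase-3/7 read-out (30 min reagent, room temperature) in human SNB-19 cells infected 6 h with ZIKV (2 FFU/cell) after 1 h compound pre-incubation; Data were normalised to uninfected and infected wells.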

[8] = qHTS Screen of the MIPE 4.0 Collection Against Ewings Sarcoma (RDES) (AID 1259252); note: nearly all actives have a fitted effect of over 35% in size; note: potency is the fitted concentration of half-maximal effect
Procedure, shortened: (§2)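 Log-phase cells in RPMI with 5% FBS attached for 4 h, then received compounds as a titration for 48 h at 37C, 5% CO2. Viability was read by CellTiter-Glo luminescence and normalized to DMSO and no-cell wells.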

[9] = qHTS Screen of the MIPE 4.0 Collection Against Ewings Sarcoma (TC71) (AID 1259253); note: nearly all actives have a fitted effect of over 40% in size; note: potency is the fitted concentration of half-maximal effect
Procedure, shortened: as §2

[10] = qHTS Screen of the MIPE 4.0 Collection Against Ewings Sarcoma (EW8) (AID 1259255); note: nearly all actives have a fitted effect of over 35% in size; note: potency is the fitted concentration of half-maximal effect;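 for viability: 100% = DMSO-treated cells and 0% = medium-only wells without cells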
Procedure, shortened: as §2

[11] = qHTS Screen of the MIPE 4.0 Collection Against Ewings Sarcoma (TC32) (AID 1259256); note: nearly all actives have a fitted effect of over 45% in size; note: potency is the fitted concentration of half-maximal effect
Procedure, shortened: as §2

[12] = qHTS profiling of the MIPE4 collection as inhibitors of Plasmodium falciparum (DD2) proliferation (Rep 2) (AID 743346; call rule not given here); details: P. falciparum Dd2 in erythrocytes, SYBR Green DNA, 72 h; at 28.5 µM unless noted
Procedure, shortened: as §1

[13] = qHTS assay to identify small molecule inhibitors of chordoma cells - UCH-1 (AID 1259355); note: % is set by controls: 0 for no effect and ±100 for the full control effect; nearly all actives have a fitted effect of over 55% in size
Procedure, shortened: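 Screening used approved and investigational drugs in 15-point titration against 800 seeded cells per well. A fixed combination of auranofin with camptothecin, doxorubicin, rubitecan and topotecan followed compound addition, and growth was scored by CellTiter-Glo after 48hr.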

[14] = qHTS assay to identify small molecule inhibitors of chordoma cells - UCH-2 (AID 1259356); note: % is set by controls: 0 for no effect and ±100 for the full control effect
[15] = qHTS profiling for inhibitors of Plasmodium falciparum (3D7) proliferation (AID 743322);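 note: infected erythrocytes exposed to compound for 72 h before lysis; 100% = DMSO vehicle wells and 0% = 0.29 µM artemisinin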; details: P. falciparum 3D7 proliferation; at 28.7 µM (top of the series)
Procedure, shortened: as §1

[16] = qHTS profiling for inhibitors of Plasmodium falciparum (DD2) proliferation (AID 743323; call rule not given here); details: lower = more inhibition; at 28.7 µM (top of the series)
Procedure, shortened: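 Parasite DNA quantified by SYBR Green fluorescence (ex 485, em 535 nm) after saponin/Triton lysis and overnight dark incubation. Cultures: 0.3% parasitemia, 2.5% hematocrit, 72 h, 37 C; data scaled between DMSO and 0.29 uM artemisinin.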

[17] = qHTS profiling for inhibitors of Plasmodium falciparum (HB3) proliferation (AID 743324); details: Plasmodium falciparum HB3 blood-stage proliferation; at 28.7 µM (top of the series);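 note: 100% = DMSO vehicle wells and 0% = artemisinin-treated control wells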
Procedure, shortened: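 SYBR Green fluorescence (485 ex/535 em) of lysed cultures, incubated overnight at room temperature in the dark, quantifies parasite DNA. Infected erythrocytes at 0.3% parasitemia and 2.5% hematocrit were exposed 72 h; values normalized to DMSO and 0.29 uM artemisinin controls.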

[18] = Identifying Small Molecule Inhibitors of Pancreatic Cancer Stem Cells (A2780, Spheroid) (AID 1259357); details: Potency: A2780 spheroid viability;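 note: spheroids pre-formed over 14 days in stem cell medium on hydrogel; potency is the fitted concentration of half-maximal effect; compound exposure lasted 48 h before the ATP luminescence read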
Procedure, shortened: (§3)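 Spheroids grown 14 days in stem cell media on hydrogel-coated nonadherent plates; 2D lines seeded directly. Compounds added after 4 h attachment, 48 h at 37C, 5% CO2; CellTiter-Glo luminescence normalized to DMSO (no inhibition) and no-cell wells (full inhibition).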

[19] = Identifying Small Molecule Inhibitors of Pancreatic Cancer Stem Cells (SN12C, Adherent) (AID 1259358);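 note: potency is the fitted concentration of half-maximal effect; cell survival measured after 48 h of compound exposure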
Procedure, shortened: as §3

[20] = Identifying Small Molecule Inhibitors of Pancreatic Cancer Stem Cells (Panc1, Spheroid) (AID 1259359);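 note: potency is the fitted concentration of half-maximal effect; compound exposure lasted 48 h before reading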
Procedure, shortened: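 Spheroids grown 14 days in stem cell media on nonadherent hydrogel before screening; cells attached 4 h, then compound exposure 48 h at 37C, 5% CO2. CellTiter-Glo luminescence normalized to DMSO (no inhibition) and no-cell wells (full inhibition).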

| Compound | parasite growth, % of DMSO control [1] | parasite growth remaining, % of DMSO control (lower = more inhibition) [2] | growth, % of control [3] | cell viability, % of control (lower = more cytotoxic) [4] | viability (% of control) [5] | Potency [6] | Potency [7] | Potency [8] | Potency [9] | Potency [10] | Potency [11] | parasite growth, % of control (lower = inhibition) [12] | Potency [13] | outcome [14] | remaining parasite growth % (stronger effect = lower value) [15] [%] | activity, percent of control [16] [%] | remaining proliferation (% of control), lower = more inhibition [17] [%] | Potency [18] | Potency [19] | Potency [20] |
| --- | --- | --- | --- | --- | --- | --- | --- | --- | --- | --- | --- | --- | --- | --- | --- | --- | --- | --- | --- | --- |
| CN(C)Cc1c(C(=O)NCCOc2ccc(C(=O)NO)cc2)oc2ccccc12 | 5.24% | 7.04% | 6.43% | 38.7% | 5.5% | inactive | inactive | 1050 nM (active) | 935 nM (active) | 1050 nM (active) | 833 nM (active) | – | – | – | – | – | – | – | – | – |
| O=c1[nH]c(=O)n(C2CCCO2)cc1F (stereo not given) | 404% [at 57.5 µM] | 99.7% [at 57.5 µM] | 412% [at 57.5 µM] | 130% [at 92.2 µM] | 116% [at 92.2 µM] | inactive | inactive | – | inactive | inactive | inactive | 110% [at 57.5 µM] | inactive | inactive | – | – | – | – | – | – |
| C=CC(=O)Nc1cccc(Oc2nc(Nc3ccc(N4CCN(C)CC4)cc3)ncc2Cl)c1 | 8.39% | – | 5.58% | 8.16% | 2.81% | inactive | inactive | 2350 nM (active) | 14800 nM (active) | 2640 nM (active) | 2640 nM (active) | – | – | – | – | – | – | – | – | – |
| Cc1c(CN2CCN(S(C)(=O)=O)CC2)sc2c(N3CCOCC3)nc(-c3cnc(N)nc3)nc12 | 5.64% | 14.2% | 5.68% | 16.1% | 19.3% | inactive | inactive | 59 nM (active) | 66.2 nM (active) | 66.2 nM (active) | 37.2 nM (active) | 18.4% | – | – | – | – | – | – | – | – |
| CC(C)c1nn(-c2c(Cl)cccc2Cl)c2nc(Cc3ccc(OCCO)cc3)[nH]c(=O)c12 | 20.8% | 62% | 21.7% | 3.64% | 2.52% | inactive | inactive | 187 nM (active) | 132 nM (active) | 148 nM (active) | 105 nM (active) | – | – | – | – | – | – | – | – | – |
| CCS(=O)(=O)c1cccc(-c2cc(C(=O)NC3CCN(C)CC3)c(C)c3[nH]c4ncc(C)cc4c23)c1 | 5.84% | – | 7.05% | 7.25% | 2.47% | inactive | inactive | 743 nM (active) | 3320 nM (active) | 118 nM (active) | 235 nM (active) | 15.1% | – | – | – | – | – | – | – | – |
| Cc1c(Cn2c(C)nc3c(C(=O)O)cc(N4CCOCC4)cc32)cccc1C(F)(F)F | 72.5% | 93.9% | 124% | 52.8% | 70.7% | inactive | inactive | 14800 nM (active) | 10500 nM (active) | 11800 nM (active) | 14800 nM (active) | 104% | – | – | – | – | – | – | – | – |
| Cn1c(CNc2ccc(C(=N)N)cc2)nc2cc(C(=O)N(CCC(=O)O)c3ccccn3)ccc21 | 98.6% [at 9.64 µM] | 91.9% [at 9.64 µM] | 87.7% [at 9.64 µM] | 125% [at 23.2 µM] | 105% [at 23.2 µM] | inactive | inactive | inactive | inactive | inactive | inactive | 86.3% [at 9.64 µM] | – | – | – | – | – | – | – | – |
| COc1cccc(-c2ccc(NC(=O)C3=C(C(=O)O)CCC3)c(F)c2)c1 | 64.2% | 90.8% | 78.8% | 19% | 4.11% | 2640 nM (active) | 2350 nM (active) | 14800 nM (active) | 11800 nM (active) | 9350 nM (active) | 16600 nM (active) | – | – | – | – | – | – | – | – | – |
| CN1CCN(Cc2ccc(NC(=O)Nc3ccc(Oc4cc(NC(=O)C5CC5)ncn4)cc3)cc2C(F)(F)F)CC1 | 6% | – | 7.58% | 0.71% | 0.746% | inactive | inactive | 372 nM (active) | 132 nM (active) | 372 nM (active) | 296 nM (active) | 14.2% | – | – | – | – | – | – | – | – |
| COc1cc(-c2nn(C3CCC(N4CCN(C(C)=O)CC4)CC3)c3ncnc(N)c23)ccc1NC(=O)c1cc2ccccc2n1C (stereo not given) | 5.39% | 12.1% | 7.32% | 34.5% | 9.55% | inactive | – | 1870 nM (active) | 2960 nM (active) | 6620 nM (active) | 3720 nM (active) | 20.7% | – | – | – | – | – | – | – | – |
| COC(=O)[C@]12CCC(C)(C)C[C@@H]1[C@@H]1C(=O)C=C3[C@@]4(C)C=C(C#N)C(=O)C(C)(C)[C@@H]4CC[C@@]3(C)[C@]1(C)CC2 | 13.9% | 7.23% | 11.3% | 3.73% | 2.87% | inactive | – | 372 nM (active) | 264 nM (active) | 296 nM (active) | 118 nM (active) | 25.5% | – | – | 0.25 | 0.779 | 2.29 | 1320 nM (active) | 2640 nM (active) | 1180 nM (active) |
| CC(C)CC(=O)Nc1n[nH]c2c1CN(C(=O)C1CCN(C)CC1)C2(C)C | 5.43% | 19.3% | 5.85% | 3.03% | 2.15% | inactive | inactive | – | 743 nM (active) | 1320 nM (active) | 833 nM (active) | 34.2% | – | – | 9.49 | 13.7 | – | – | – | – |
| O=C(O)c1ccc2cc(-c3ccc(O)c(C45CC6CC(CC(C6)C4)C5)c3)ccc2c1 | 13.5% | 40% | 11.7% | 30.9% | 7.6% | inactive | inactive | – | 590 nM (active) | 1660 nM (active) | 372 nM (active) | 25.3% | – | – | 5.44 | 10.6 | -1.12 | – | 2640 nM (active) | – |

Reference: PubChem BioAssay (NCATS)
